Screening results as filed in PubChem.
The list is not random: actives were taken first. Their share in the collection is about 7.9%.
HCMV inh: qHTS Assay for inhibitors of the human cytomegalovirus (HCMV). HFF cells, HCMV-luciferase reporter, 72 h; stronger effect = lower value. activity change, negative = inhibition, % at 57.5 µM. 410,000 compounds, 4.5% hits. AID 1259415, 2018; in the data active = activity change below about -60%; inconclusive = no clear call, values can overlap the other calls; inactive = above about -39%
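Steps: HFFs plated, 16 h 37C; compounds added; HCMV-luciferase added to MOI 1 PFU/cell; 72 h 37C; OneGlo reagent, 5 min room temperature; luminescence read, normalized to controls.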
FMDV antiviral: High Throughput Screening for Foot and Mouth Disease Virus Antivirals; FMDV antiviral cell-based qHTS; Potency, µM (series often up to 57.9 µM), inactives show at the highest dose activity change, negative = inhibition, actives largely listed as inhibitors; 410,000 compounds, 1.2% hits; calls by dose curve; tested in HEK293T cells; note: read-out not given here; potency is the fitted concentration of half-maximal effect; nearly all actives have a fitted effect of over 45% in size
Marburg entry inh: qHTS for inhibitors of binding or entry into cells for Marburg Virus | Marburg virus pseudotyped entry inhibition, cell reporter | Potency, µM (titrated, usually from 37.8 µM), for the others: top-dose activity change, negative = inhibition, actives largely listed as inhibitors | 300,000 compounds, 1.8% hits | AID 540276, 2011; calls by dose curve; tested in HEK293 cells; note: potency is the fitted concentration of half-maximal effect
HCV inhibitor: qHTS Assay for Inhibitors of Hepatitis C Virus (HCV) | Huh7.5.1 HCVcc-Cre infection, luciferase reporter, 44 h | Potency, µM (titrated, usually from 41.8 µM), for the others: at the top dose activity change, negative = inhibition, hits mostly inhibitors | 340,000 compounds, 3.4% hits | AID 651820, 2012; active = well fitted inhibition curve with a large enough effect; inconclusive = small, poorly fitted or top-dose-only effect, or another doubt; inactive = no such curve, though single readings can be large or run the other way; note: potency is the fitted concentration of half-maximal effect
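Seed cells (1,000/well) for 4 h; treat with compound and infect with HCVcc-Cre, moi about 0.5. Incubate 44 h, then detect luciferase activity.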
LASV entry inh: qHTS for Inhibitors of binding or entry into cells for Lassa Virus; Lassa virus pseudotype entry inhibition, cell reporter; AID 540256, 2011; 300,000 compounds, 1.2% hits; Potency, µM (highest dose often 37.9 µM), inactives show at the highest dose activity change, negative = inhibition, most hits filed as inhibitors; calls by dose curve; tested in HEK293 cells; note: potency is the fitted concentration of half-maximal effect; nearly all actives have a fitted effect of over 50% in size
Starred values were filed as active, the others as inactive; ? = inconclusive; · = no result shown; [ ] = another dose, or the depositor's remark. % is set by controls: 0 for no effect and ±100 for the full control effect.

SMILES	HCMV inh	FMDV antiviral	Marburg entry inh	HCV inhibitor	LASV entry inh
COC(=O)CCSc1cc(NCCOC(C)=O)c([N+](=O)[O-])c2nonc12	18	35µM*	?	?	2%
CC(Oc1ccc2c(-c3ccccc3)cc(=O)oc2c1)C(=O)NCC1CCC(C(=O)O)CC1 (stereo not drawn)	-22	-9%	·	?	·
CCOc1ccc(OCCSc2nc(-c3ccccc3)cc(=O)[nH]2)cc1	-104*	-13%	16%[46.1 µM]	6%	-18%
Cc1cccc(CN2C[C@]34C=C[C@@H](C[C@@H]3S2(=O)=O)O4)c1	1	-13%	·	7%	·
CN(Cc1c[nH]c2ccccc12)C1CCCCC1	-94*	-10%	0%	-28%	-16%
COc1cccc(-n2c(O)c(C=NCc3ccc4c(c3)OCO4)c(=O)[nH]c2=O)c1	-105*	-16%	-2%	-11%	-4%
O=C(COc1ccc(Br)cc1Cl)Nc1ncn[nH]1	52	-6%	?	·	-26%[46.1 µM]
COC(=O)c1ccccc1NC(=O)N1CCN(c2ccc(F)cc2)CC1	-63*	-23%	·	-28%	·
CC(C)Cc1ccc(C(C)C(N)=Nc2ccc(O)cc2)cc1 (stereo not drawn)	-11	-17%	?	?	?
Fc1ccc(NC(=S)NC2CCN(Cc3ccccc3)CC2)cc1	-21	-3%	·	?	·
CCCCOc1cccc(C(=O)N(Cc2cccs2)c2ccc(OC)cc2)c1	-60*	-23%	?	·	-11%[46.1 µM]
CC(=O)c1cccc(NC(=O)CSc2ccc(-c3sc(C)nc3C)nn2)c1	-31	?	?	?	?
CCCS(=O)(=O)c1ncc(Cl)c(C(=O)N(Cc2ccccc2)Cc2ccco2)n1	-98*	16µM*	?	·	?
Cc1ccc(NC(=O)/C(C#N)=C/c2ccccc2Cl)cc1C	-15	-24%	?	·	12%[46.1 µM]
Cc1cccc(NC(=S)NCCC(C)C)c1	-30	113%	1.5µM*	?	?
CCOc1ccccc1Nc1cc(C)nc2ccc(C)cc12	?	?	?	6.3µM*	?
COc1ccc(/C=C/C(=O)c2ccc(O)cc2)cc1	37	36%	·	10%	·
CCOc1cc(CNCCO)cc(Br)c1OCc1ccccc1	?	-8%	?	10µM*	?
CN(Cc1ccccc1)C(=O)c1ccc(NC(=O)Cc2ccc(NC(=O)C3CCN(C(=O)CCc4ccccc4)CC3)cc2)cc1	-89*	0%	·	?	·
COc1cccc(CN2C(=O)c3ccccc3C2C(=O)NCCc2ccccc2)c1 (stereo not drawn)	18	0%	?	·	?
CCOc1ccc2c(c1)c(=O)c(S(=O)(=O)c1ccc(CC)cc1)cn2Cc1cccc(Cl)c1	-17	-1%	10%[46.1 µM]	·	-14%[46.1 µM]
Cc1ccc(-c2onc(C)c2C)cc1S(=O)(=O)Nc1ccc(Cl)cn1	103	61%	·	·	14%[46.1 µM]
CCOc1ccc(NC(=O)c2cnccn2)cc1	86	-27%	?	0%	?
COc1ccc(C2c3cccn3CCN2S(=O)(=O)c2ccccc2[N+](=O)[O-])cc1OC (stereo not drawn)	-1	-4%	·	·	?
COc1cccc(NC(=O)c2cnsn2)c1	·	33%	24%	9%	?
SMILES	HCMV inh	FMDV antiviral	Marburg entry inh	HCV inhibitor	LASV entry inh
O=[N+]([O-])c1ccc(/C([O-])=C(/C(=S)NCc2ccco2)[n+]2ccccc2)cc1	-61*	18%	17%[46.1 µM]	-9%	-11%[46.1 µM]
FC(F)Oc1ccc(-n2cc(-c3ccc(Cl)cc3)[n+]3c2CCCCC3)cc1	-17	-15%	2%	-5%	0%
CCN(CC)C(=O)CSc1nc2ccccc2c(=O)n1CC1CCCCC1	?	-15%	?	?	?
O=C(CSc1n[nH]c(-c2ccccn2)n1)Nc1ccccc1	-79*	-12%	?	?	?
Cc1c(CC(=O)NCCc2ccccc2)c(=O)oc2c(C)c3occ(C(C)(C)C)c3cc12	?	-16%	9%[46.1 µM]	·	6%[46.1 µM]
O=C(Cc1ccccc1)Nc1ccccc1C(=O)N1CCCCC1	-34	11%	·	-11%	·
O=C(COC(=O)c1ccccc1C(=O)N1CCN(c2ccc(F)cc2)CC1)NCc1ccccc1	4	25µM*	?	-9%	?
CCN1C(C(=O)c2ccccc2)=C(OC(=O)COc2ccccc2)c2ccccc2S1(=O)=O	-60*	-8%	2%[46.1 µM]	·	-4%[46.1 µM]
Cc1cccc(-c2noc(-c3ccc(NCc4cccnc4)c([N+](=O)[O-])c3)n2)c1	38	-12%	11%[46.1 µM]	·	-16%[46.1 µM]
COc1cc2c(cc1NC(=O)c1cccnc1)oc1ccccc12	44	40%	-1%	3.2µM*	?
O=C(N/N=C/c1cccc([N+](=O)[O-])c1)C1CC1c1ccccc1 (stereo not drawn)	-10	-1%	?	-15%	2.2µM*
Cc1nc(Sc2nnnn2C)c2c3c(sc2n1)CCC3	-103*	?	?	4%	?
O=C(NCC(c1ccco1)N1CCCCC1)c1ccc([N+](=O)[O-])s1 (stereo not drawn)	9	-9%	?	0.56µM*	?
COc1ccc(N2CCN(S(=O)(=O)c3ccc(F)c(C(=O)Nc4ccccc4Cl)c3)CC2)cc1	-27	?	·	·	-19%[46.1 µM]
CCN(CC)C(=O)N1CCC2CCCCC2C1CN1C(=O)C2=C(CCCC2)C1=O (stereo not drawn)	·	·	-14%	·	·
O=C(OCC1OC(OC(=O)c2cc(O)c(O)c(OC(=O)c3cc(O)c(O)c(O)c3)c2)[C@@H](OC(=O)c2cc(O)c(O)c(OC(=O)c3cc(O)c(O)c(O)c3)c2)C(OC(=O)c2cc(O)c(O)c(OC(=O)c3cc(O)c(O)c(O)c3)c2)C1OC(=O)c1cc(O)c(O)c(OC(=O)c2cc(O)c(O)c(O)c2)c1)c1cc(O)c(O)c(OC(=O)c2cc(O)c(O)c(O)c2)c1 (stereo partly drawn)	·	·	0.35µM*	·	11µM*
O=C(CN(c1cccc(C(F)(F)F)c1)S(=O)(=O)c1ccc(Cl)c([N+](=O)[O-])c1)NCc1ccccc1	8	-19%	23µM*	?	?
COC(=O)C(c1ccccc1)(c1cn(C)c2ccccc12)C(Nc1ccccc1)c1ccccc1 (stereo not drawn)	-24	·	·	·	·
COc1ccc(-c2c[n+]3c(n2-c2ccc(C)cc2)CCCCC3)cc1	-97*	?	7.1µM*	?	5µM*
COc1cccc(N2CCN(c3ncnc4c3c(-c3ccccc3)cn4-c3ccc(C)cc3)CC2)c1	-63*	-2%	·	·	27%[46.1 µM]
CN(C)c1ccc(NC(=O)CSc2nc3ccccc3c(=O)n2C2CCCCC2)cc1	?	-19%	-25%	?	?
COc1ccccc1C(CNC(=O)CNC(=O)c1ccc(Cl)c(Cl)c1)N1CCCC1 (stereo not drawn)	1	-14%	?	?	2%
CC(=Nc1ccc2c(c1)CCC2)c1c(O)n(C2CCCCC2)c(=O)[nH]c1=O	-15	29%	-4%	11%	-6%
CC(C)(C)OC(=O)N1CCC(c2c(C(=O)NCCN3CCc4ccccc4C3)cnn2-c2ccc(F)cc2)CC1	14	-13%	·	·	-11%[46.1 µM]
COc1ccc(-c2c[n+]3c4n2CCCCC4=C(c2ccccc2)C3)cc1	-102*	22µM*	·	-27%	·
